Reference: the supplement of paper PMC10849652
Of roughly 8,800 targets only a part is listed; those with a hit were picked by preference. About 0.5% of all pairs of compound and target were hits.

Experiments:
Test in all cases: log2 fold change, soluble protein after heating vs DMSO (PISA); higher = thermal stabilisation; K562 lysate, 10 uM; active = over 0.2 and 3.5 SD of the protein, either way, in both replicates (recomputed)
[1] = compound: C1=CC=C(C=C1)[C@H](COC2=CC3=C(C=C2)NC(=O)N3)NC(=O)C4=CC=CN(C4=O)CC5=CC(=C(C=C5)F)F
Outline: (§1)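 Following dounce homogenisation of K562 pellets in PBS pH 7.4 with 1 mM MgCl2, crude extract at 1 mg/mL protein was incubated for 30 min with 10 μM compound. Aliquots were then heated for 3 min over 48°C-58°C and pooled, NP-40 was added to 0.5% at 4°C, and soluble protein was recovered as the supernatant at 21,000xg for 90 min. Channel-sum-equalised TMTpro 16plex LC-MS/MS quantified this protein. Each value, from duplicates, is a log-two fold change in thermal stability relative to solvent controls.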

[2] = compound: CC1=C(SC2=C1C(=N[C@H](C3=NN=C(N32)C)CC(=O)N)C4=CC=C(C=C4)Cl)C
Outline: as §1

[3] = compound: CC1=C2C(=CC=C1)N=C(N(C2=O)C3=CC=CC=C3C)CN4C=NC5=C(N=CN=C54)N
Outline: as §1

[4] = compound: Cc1sc2c(c1C)C(c1ccc(Cl)cc1)=N[C@@H](CC(=O)OC(C)(C)C)c1nnc(C)n1-2
Outline: as §1

[5] = compound: c1ccc([C@@H]2C[C@H]2NC2CCNCC2)cc1
Outline: as §1

Measured: log2 fold change

EIF1 (UniProt P41567)
UniProt P41567, sequence (P41567 whole entry, looked up): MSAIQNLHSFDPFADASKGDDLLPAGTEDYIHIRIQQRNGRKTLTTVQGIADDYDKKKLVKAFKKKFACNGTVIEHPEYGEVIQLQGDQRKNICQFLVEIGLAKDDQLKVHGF
inactive: [1] 0.146 | [2] -0.034 | [3] -0.031 | [4] -0.035 | [5] -0.114

FOXJ3 (UniProt Q9UPW0)
UniProt Q9UPW0, sequence (Q9UPW0 whole entry, looked up): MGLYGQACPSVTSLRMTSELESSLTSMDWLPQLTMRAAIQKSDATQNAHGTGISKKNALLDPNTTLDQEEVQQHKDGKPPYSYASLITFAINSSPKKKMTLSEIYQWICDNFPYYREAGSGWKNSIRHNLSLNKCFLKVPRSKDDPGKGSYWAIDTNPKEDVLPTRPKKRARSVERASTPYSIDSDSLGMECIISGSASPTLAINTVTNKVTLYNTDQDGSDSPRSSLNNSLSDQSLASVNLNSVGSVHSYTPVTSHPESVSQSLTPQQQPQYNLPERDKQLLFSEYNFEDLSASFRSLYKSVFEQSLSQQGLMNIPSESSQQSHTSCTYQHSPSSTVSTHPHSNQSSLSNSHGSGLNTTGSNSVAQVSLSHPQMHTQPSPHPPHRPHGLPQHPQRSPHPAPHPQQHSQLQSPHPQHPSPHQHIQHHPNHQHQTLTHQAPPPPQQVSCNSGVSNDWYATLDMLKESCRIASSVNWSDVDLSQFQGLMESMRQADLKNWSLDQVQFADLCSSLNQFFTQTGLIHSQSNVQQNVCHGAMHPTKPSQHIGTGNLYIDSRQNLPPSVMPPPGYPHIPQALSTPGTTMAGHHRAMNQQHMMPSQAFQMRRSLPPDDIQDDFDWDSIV
inactive: [1] 0.004 | [2] -0.072 | [3] 0.013 | [4] -0.021 | [5] -0.026

FAM118A (UniProt Q9NWS6)
UniProt Q9NWS6, sequence (Q9NWS6 whole entry, looked up): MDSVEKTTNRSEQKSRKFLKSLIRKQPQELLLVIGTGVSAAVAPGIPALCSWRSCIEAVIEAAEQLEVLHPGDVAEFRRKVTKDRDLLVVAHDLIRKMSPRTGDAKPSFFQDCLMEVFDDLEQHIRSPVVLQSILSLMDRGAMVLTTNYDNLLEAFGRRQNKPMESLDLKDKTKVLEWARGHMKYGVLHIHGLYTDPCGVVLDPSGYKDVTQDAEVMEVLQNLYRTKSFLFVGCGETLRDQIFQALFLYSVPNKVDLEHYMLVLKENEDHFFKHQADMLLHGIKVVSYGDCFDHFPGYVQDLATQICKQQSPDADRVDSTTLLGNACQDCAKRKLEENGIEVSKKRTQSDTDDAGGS
inactive: [1] -0.028 | [2] -0.033 | [3] -0.021 | [4] -0.108 | [5] -0.015

FAM118B (UniProt Q9BPY3)
UniProt Q9BPY3, sequence (Q9BPY3 whole entry, looked up): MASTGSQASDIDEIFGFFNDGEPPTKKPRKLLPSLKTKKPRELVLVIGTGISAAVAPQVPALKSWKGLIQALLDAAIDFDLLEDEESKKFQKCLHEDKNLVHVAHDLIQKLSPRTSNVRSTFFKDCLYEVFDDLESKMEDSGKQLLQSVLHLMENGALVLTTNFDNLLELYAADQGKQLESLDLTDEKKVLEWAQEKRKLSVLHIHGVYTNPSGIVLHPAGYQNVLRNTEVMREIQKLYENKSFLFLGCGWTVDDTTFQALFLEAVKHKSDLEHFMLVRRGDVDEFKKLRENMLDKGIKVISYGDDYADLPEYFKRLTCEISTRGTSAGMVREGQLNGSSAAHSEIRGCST
inactive: [1] -0.025 | [2] -0.062 | [3] -0.01 | [4] -0.018 | [5] 0.01

GART (UniProt P22102)
UniProt P22102, sequence (P22102 whole entry, looked up): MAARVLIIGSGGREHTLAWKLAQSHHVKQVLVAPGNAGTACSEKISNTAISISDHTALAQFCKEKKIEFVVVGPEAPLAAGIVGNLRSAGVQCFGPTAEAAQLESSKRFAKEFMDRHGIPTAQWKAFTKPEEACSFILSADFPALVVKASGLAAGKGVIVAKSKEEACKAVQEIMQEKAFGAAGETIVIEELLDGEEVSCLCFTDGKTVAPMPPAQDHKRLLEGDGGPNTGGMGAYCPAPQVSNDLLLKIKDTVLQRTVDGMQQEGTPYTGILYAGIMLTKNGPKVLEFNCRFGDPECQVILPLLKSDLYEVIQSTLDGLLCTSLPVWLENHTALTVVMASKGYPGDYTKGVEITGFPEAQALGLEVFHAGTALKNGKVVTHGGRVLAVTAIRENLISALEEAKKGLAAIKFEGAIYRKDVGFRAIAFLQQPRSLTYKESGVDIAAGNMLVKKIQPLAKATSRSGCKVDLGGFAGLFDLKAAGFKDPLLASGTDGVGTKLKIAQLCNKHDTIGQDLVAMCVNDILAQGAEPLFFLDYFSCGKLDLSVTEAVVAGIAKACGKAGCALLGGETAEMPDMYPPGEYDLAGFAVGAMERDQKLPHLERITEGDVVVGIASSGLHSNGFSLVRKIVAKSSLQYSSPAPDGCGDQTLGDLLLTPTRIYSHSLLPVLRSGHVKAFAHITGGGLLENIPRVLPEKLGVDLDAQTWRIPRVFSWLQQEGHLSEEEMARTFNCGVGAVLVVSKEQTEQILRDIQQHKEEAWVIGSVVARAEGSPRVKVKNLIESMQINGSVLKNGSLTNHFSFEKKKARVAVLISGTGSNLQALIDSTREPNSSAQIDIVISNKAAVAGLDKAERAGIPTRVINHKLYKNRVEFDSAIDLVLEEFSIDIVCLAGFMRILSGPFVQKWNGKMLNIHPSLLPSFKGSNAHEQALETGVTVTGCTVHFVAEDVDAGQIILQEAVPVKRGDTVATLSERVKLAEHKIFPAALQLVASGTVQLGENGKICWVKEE
inactive: [1] -0.04 | [2] 0.047 | [3] 0.011 | [4] 0.057 | [5] 0.042

EXOC5 (UniProt O00471)
UniProt O00471, sequence (O00471 whole entry, looked up): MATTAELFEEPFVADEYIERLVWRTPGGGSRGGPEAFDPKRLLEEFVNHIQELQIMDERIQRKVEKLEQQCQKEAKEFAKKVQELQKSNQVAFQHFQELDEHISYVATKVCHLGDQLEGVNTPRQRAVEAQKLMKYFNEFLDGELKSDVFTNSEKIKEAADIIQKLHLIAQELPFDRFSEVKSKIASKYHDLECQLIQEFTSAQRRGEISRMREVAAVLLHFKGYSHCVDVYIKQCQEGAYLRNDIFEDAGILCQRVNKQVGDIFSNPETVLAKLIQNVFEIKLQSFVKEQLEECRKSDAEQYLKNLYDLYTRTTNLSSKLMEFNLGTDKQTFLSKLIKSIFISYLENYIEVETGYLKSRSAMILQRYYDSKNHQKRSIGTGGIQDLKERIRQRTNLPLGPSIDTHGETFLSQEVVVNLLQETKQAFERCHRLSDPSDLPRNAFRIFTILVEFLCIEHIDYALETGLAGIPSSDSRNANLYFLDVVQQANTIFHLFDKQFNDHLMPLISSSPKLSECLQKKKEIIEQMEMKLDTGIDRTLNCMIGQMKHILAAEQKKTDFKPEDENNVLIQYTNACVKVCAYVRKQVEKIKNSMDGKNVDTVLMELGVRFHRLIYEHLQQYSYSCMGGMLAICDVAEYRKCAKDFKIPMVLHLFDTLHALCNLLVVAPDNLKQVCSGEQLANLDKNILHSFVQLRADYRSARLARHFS
inactive: [1] -0.065 | [2] -0.002 | [3] 0.068 | [4] -0.023 | [5] 0.035

FKBP1A (UniProt P62942)
UniProt P62942, sequence (P62942 whole entry, looked up): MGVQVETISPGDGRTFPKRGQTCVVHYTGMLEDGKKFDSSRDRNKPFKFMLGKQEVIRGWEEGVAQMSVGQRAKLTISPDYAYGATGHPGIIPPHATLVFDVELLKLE
inactive: [1] 0.011 | [2] -0.134 | [3] -0.069 | [4] -0.01 | [5] -0.214

EXOC6 (UniProt Q8TAG9)
UniProt Q8TAG9, sequence (Q8TAG9 whole entry, looked up): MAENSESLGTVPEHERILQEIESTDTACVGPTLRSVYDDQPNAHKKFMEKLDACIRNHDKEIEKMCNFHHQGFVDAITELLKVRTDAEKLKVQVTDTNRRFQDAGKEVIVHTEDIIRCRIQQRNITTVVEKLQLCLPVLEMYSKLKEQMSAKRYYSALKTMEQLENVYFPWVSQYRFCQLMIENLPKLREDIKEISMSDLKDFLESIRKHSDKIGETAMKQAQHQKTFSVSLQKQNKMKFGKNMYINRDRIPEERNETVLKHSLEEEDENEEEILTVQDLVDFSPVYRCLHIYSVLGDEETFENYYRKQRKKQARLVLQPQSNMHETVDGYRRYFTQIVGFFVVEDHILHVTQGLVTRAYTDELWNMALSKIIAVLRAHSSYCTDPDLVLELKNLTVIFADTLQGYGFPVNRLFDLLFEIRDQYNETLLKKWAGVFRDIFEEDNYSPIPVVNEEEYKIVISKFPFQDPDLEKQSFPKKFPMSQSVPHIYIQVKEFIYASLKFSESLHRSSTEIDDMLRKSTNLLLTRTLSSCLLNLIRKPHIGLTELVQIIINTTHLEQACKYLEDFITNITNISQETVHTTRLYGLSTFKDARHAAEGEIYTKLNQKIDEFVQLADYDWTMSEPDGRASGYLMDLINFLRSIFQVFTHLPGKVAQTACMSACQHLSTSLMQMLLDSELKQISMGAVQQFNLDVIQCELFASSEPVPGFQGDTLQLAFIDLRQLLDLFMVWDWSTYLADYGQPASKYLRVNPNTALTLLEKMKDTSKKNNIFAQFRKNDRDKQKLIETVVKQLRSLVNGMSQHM
inactive: [1] -0.035 | [2] -0.022 | [3] -0.006 | [4] 0.037 | [5] 0.151

DSN1 (UniProt Q9H410)
UniProt Q9H410, sequence (Q9H410 whole entry, looked up): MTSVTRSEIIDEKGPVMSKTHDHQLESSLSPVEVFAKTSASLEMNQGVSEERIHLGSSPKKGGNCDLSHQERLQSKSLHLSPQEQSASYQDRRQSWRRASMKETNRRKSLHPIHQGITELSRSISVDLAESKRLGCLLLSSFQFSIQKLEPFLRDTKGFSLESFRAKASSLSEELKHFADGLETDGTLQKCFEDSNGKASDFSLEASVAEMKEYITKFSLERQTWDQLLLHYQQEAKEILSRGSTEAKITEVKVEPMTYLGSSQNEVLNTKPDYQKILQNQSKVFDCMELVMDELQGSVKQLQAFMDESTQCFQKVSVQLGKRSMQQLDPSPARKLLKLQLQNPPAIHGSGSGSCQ
inactive: [1] -0.012 | [2] 0.053 | [3] 0.019 | [4] -0.013 | [5] 0.02
